We go through 16 compounds from PubChem BioAssay (NCI).

Common to all, as to experiment: NCI-60 one-dose screen, 48 h (100 = growth as untreated, 0 = no growth, -100 = all killed)
Details in all cases: 10 µM unless noted

Test [1] has as its system HCT-15 colon.
Test [2] deals with HT29 colon.
In test [3] the test system is SNB-75 CNS.
The test system of test [4] is SNB-19 CNS.
Test [5] relates to U251 CNS.
The test system of test [6] is PC-3 prostate.
Test [7] concerns SK-MEL-5 melanoma.
For test [8], the system named is UACC-62 melanoma.
In test [9] the test system is LOX IMVI melanoma.
In test [10] the test system is SK-MEL-28 melanoma.
Test [11] relates to EKVX NSCLC.
For test [12], the system named is SN12C renal.
Test [13] has as its system UO-31 renal.
Test [14] deals with TK-10 renal.
In test [15] the test system is ACHN renal.
Test [16] relates to CAKI-1 renal.
Test [17] has as its system A498 renal.
In test [18] the test system is CCRF-CEM leukemia.
Test [19] concerns MOLT-4 leukemia.
For test [20], the system named is SK-MEL-2 melanoma.

The panel holds about 83,000 compounds, 20% with a hit somewhere; the sample as a whole holds those more often.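 Interpretation: 100, growth as untreated; towards 0, rising growth inhibition; 0, no net growth; 0 to -100, cell death. Compounds scoring below 10 were considered active.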 Values without a mark were called inactive. Active and inactive are the calls of the source.

Consider `COc1ccc(N2CCN(CC(=O)N3CCN(c4nnc(-c5ccc(Cl)cc5)c(-c5ccc(Cl)cc5)n4)CC3)CC2)cc1`, for which the growth in [1] was 45%; in [2], 40.9%; in [3], 76.3%; in test [4], 76%; in [5] it was 52.3%; in [6], 22.5%. In addition, the growth is 38% in [7]; 66.6% in test [8]; 49.6% in [9]; 71.5% in test [10]; 53.4% in [11]; 67.7% in test [12]. Moreover, the growth in test [13] was 21.2%; in test [14], 84.2%; in [15], 52.3%; in test [16], 147%; in test [17], 38.1%; in test [18], 20.6%. In addition, the growth in test [19] is -21.2% (active).
As to `O=[N+]([O-])c1ccc(N=Nc2c(Cl)cc(O)cc2Cl)cc1`, the growth in [1] is -25.7% (active); in test [2] it was 8.53% (active); in test [3], -10.4% (active); in test [4], 20.1%; in [5], 10%; in test [6] it was 8.4% (active). The growth was -58.7% (active) in test [7]; -44.1% (active) in test [8]; 5.72% (active) in test [10]; -19.1% (active) in [20]; 1.71% (active) in test [11]; 0.728% (active) in [12]. Moreover, the growth was -31.5% (active) in test [13]; 9.62% (active) in test [14]; 1.34% (active) in test [15]; -11.9% (active) in [16]; -26.4% (active) in test [17]; 8.97% (active) in test [18]. Besides, the growth in test [19] was -19% (active).
As to `COc1ccc(C2=NN(C(C)=O)C(c3cccc(Nc4ccnc5cc(Cl)ccc45)c3)C2)cc1` (stereo unspecified), the growth in test [1] was 44.8%; in test [2], 7.9% (active); in [3], 56.4%; in [4] it was 56.5%; in [5], 51%; in test [6], 31%. Moreover, the growth was 43.7% in [7]; 68.6% in test [8]; 42.7% in [9]; 73% in [10]; 64.7% in test [11]; 48.5% in test [12]. Moreover, the growth in [13] was 37.5%; in test [14], 58.3%; in [15], 60.8%; in test [17], 33.1%; in test [18], 40.8%; in [19], 22.3%.
In the case of `O=C(COc1ccc(/C=C2\Cc3ccccc3C2=O)cc1)c1ccc(Cl)cc1`, the growth in [1] was 96.1%; in test [2], 109%; in [3], 94.5%; in test [4], 95.7%; in test [5] it was 93.7%; in test [6], 92.1%. The growth in test [7] was 98.4%; in [8], 95.2%; in test [9], 92.8%; in test [10], 117%; in [11], 101%; in test [12] it was 98.9%. Moreover, the growth in test [13] is -7.83% (active); in test [14] it was 133%; in test [15], 107%; in [16] it was 78.2%; in [17], 108%; in [18] it was 95.2%. In addition, the growth in test [19] is 95.9%.
For `O=C(CN1CCN(c2ccc(Cl)cc2)CC1)N1CCN(c2nnc(-c3ccccc3)c(-c3ccccc3)n2)CC1`, the growth in test [1] is 42.3%; in [2], 29.2%; in test [3], 65.8%; in [4], 60%; in test [5], 45.8%; in [6] it was 12.1%. Besides, the growth was -9.45% (active) in test [7]; 53% in [8]; 38.5% in test [9]; 83% in test [10]; 29.9% in test [11]; 49.5% in test [12]. Besides, the growth is 14.6% in test [13]; 68.8% in test [14]; 39.3% in test [15]; 92.6% in [16]; 45.4% in test [17]; 20.4% in [18]. Besides, the growth in test [19] is -35.1% (active).
`COc1ccc(C(=O)/C=C/c2cccc(Nc3ccnc4cc(Cl)ccc34)c2)cc1`: the growth in test [1] was 30.6%; in test [2] it was 1.05% (active); in test [3] it was -1.22% (active); in test [4], 51.3%; in test [5], 8.83% (active); in test [6] it was 33.7%. The growth was 7.89% (active) in test [7]; 27.8% in [8]; 6.49% (active) in test [9]; 44.6% in test [10]; 50.9% in test [11]; 25.7% in [12]. Further, the growth in test [13] is 6.64% (active); in test [14], -11% (active); in test [15], 29.6%; in [17], 39.7%; in [18] it was 37.2%; in test [19], 42.3%.
For the compound `CC(=O)N1N=C(c2ccc(Nc3nc(NCCO)nc(NCCO)n3)cc2)CC1c1ccc(Cl)cc1` (stereo unspecified), the growth in test [1] is 94.5%; in [2], 86.8%; in test [3], 84.7%; in test [4], 86.3%; in [5], 94.3%; in [6], 81.4%. The growth is 98.3% in test [7]; 107% in test [8]; 93.6% in [9]; 104% in test [10]; 91.9% in test [11]; 98.8% in [12]. Also, the growth in [13] is 96.9%; in test [14] it was 83.3%; in [15], 96.4%; in test [17], 102%; in test [18], 114%; in [19] it was 116%.
Regarding `COc1cc(C(=O)/C=C/c2cccc(Nc3ccnc4cc(Cl)ccc34)c2)cc(OC)c1OC`, the growth is -32.1% (active) in [1]; -90% (active) in test [2]; 16.4% in [3]; 20.3% in [4]; -90.9% (active) in test [5]; -12.7% (active) in [6]. In addition, the growth was -45.5% (active) in [7]; 22.5% in test [8]; -85.8% (active) in test [9]; -39.2% (active) in test [10]; 16.8% in test [11]; -1.72% (active) in test [12]. Moreover, the growth is -87.9% (active) in test [13]; -39.5% (active) in test [14]; -68.7% (active) in test [15]; 78.6% in test [17]; 2.7% (active) in test [18]; -6.64% (active) in test [19].
As for `Cc1sc2nc(N3CCCCC3)[nH]c(=O)c2c1C`, the growth was 103% in test [1]; 88.6% in test [2]; 91% in test [3]; 92.4% in test [4]; 92.4% in [5]; 76.4% in test [6]. Further, the growth in test [7] was 96.9%; in test [8], 97.5%; in test [9] it was 99%; in test [10] it was 103%; in [11] it was 94.3%; in [12] it was 99.2%. Besides, the growth is 96% in [13]; 106% in [14]; 103% in test [15]; 95% in [17]; 93.7% in [18]; 88.8% in test [19].
Regarding `CCOC(=O)c1cnc2c(C)cc(C)cc2c1NCCCN(C)C`, the growth in test [1] is 28.2%; in test [2] it was 13.1%; in test [3], 51.1%; in test [4], 42.4%; in test [5], 28.3%; in test [6] it was 22%. The growth in test [7] is 46.5%; in [8] it was 46.7%; in [9], 23.2%; in test [10], 76.2%; in test [11], 41%; in [12] it was 37.6%. Besides, the growth in test [14] is 30.7%; in [15], 28.7%; in [16], -7.71% (active); in test [17], 64.5%; in [18], 19.8%; in test [19], 5.24% (active).
`O=c1[nH]c(N2CCC(Cc3ccccc3)CC2)nc2sc3c(c12)CCCC3`: the growth is 101% in test [1]; 83.8% in test [2]; 89.4% in test [3]; 106% in [4]; 91.7% in test [5]; 72.7% in test [6]. The growth in test [7] is 102%; in test [8], 98.1%; in [9], 97.4%; in test [10], 115%; in test [11], 99.5%; in [12], 103%. In addition, the growth in test [13] was 102%; in test [14] it was 99%; in [15], 104%; in [17], 102%; in [18] it was 91.6%; in test [19], 100%.
For the compound `COc1cc(C2=NN(C=O)C(c3cccc(Nc4ccnc5cc(Cl)ccc45)c3)C2)cc(OC)c1OC` (stereo unspecified), the growth is 52.4% in [1]; 22% in test [2]; 74.3% in test [3]; 76.2% in [4]; 66.8% in test [5]; 42.7% in [6]. Further, the growth in test [7] was 68.1%; in test [8], 96.4%; in test [9] it was 54.5%; in [10], 90.6%; in test [11] it was 79.3%; in [12], 77.2%. Also, the growth in [13] was 68.7%; in [14], 87.9%; in [15] it was 86.2%; in test [17], 62.5%; in [18], 53.9%; in test [19], 27.9%.
As for `COc1cc(C2CC(C3C(=O)N(C)C(=O)N(C)C3=O)=NN2C=O)cc(OC)c1OC` (stereo unspecified), the growth is 102% in test [1]; 76.2% in [2]; 94.8% in test [3]; 100% in [4]; 96.3% in test [5]; 75.9% in test [6]. Further, the growth in test [7] was 113%; in test [8] it was 93.9%; in test [9], 97.7%; in test [10] it was 108%; in test [11] it was 100%; in test [12] it was 94%. Also, the growth in test [13] was 101%; in test [14] it was 87.4%; in test [15] it was 105%; in test [18] it was 82.8%; in test [19], 92.7%.
Take `Cc1sc2nc(NCCc3cccs3)[nH]c(=O)c2c1C`: the growth in test [1] was 59.6%; in test [2] it was 85.1%; in test [3] it was 90.1%; in [4] it was 90.2%; in test [5], 75.8%; in test [6], 71.9%. For the same compound, the growth in test [7] is 90.8%; in test [8], 63.1%; in [9], 88.7%; in test [10], 100%; in test [11], 85.5%; in [12], 87.7%. Also, the growth was 90% in [13]; 96.8% in [14]; 96.1% in test [15]; 70.7% in test [17]; 81.9% in [18]; 75.3% in test [19].
As to `O=C(CNC(=O)c1cccc2ccccc12)Nc1ccccc1Oc1ccc(O)cc1`, the growth in test [1] is 27.4% [5 µM]; in [2] it was 4.1% [5 µM] (active); in test [3], 19.7% [5 µM]; in test [4] it was 51.9% [5 µM]; in [5] it was 20.8% [5 µM]; in [6], 31.1% [5 µM]. Also, the growth in test [7] is 27.7% [5 µM]; in test [8], 55% [5 µM]; in test [9], 40.9% [5 µM]; in test [10], 59.9% [5 µM]; in test [11], 52.4% [5 µM]; in test [12], 55% [5 µM]. In addition, the growth was 45.2% [5 µM] in [13]; 43.6% [5 µM] in test [14]; 43.8% [5 µM] in test [15]; 17.6% [5 µM] in [17]; 22.4% [5 µM] in test [18]; 19.6% [5 µM] in test [19].
For `O=C(/C=C/c1ccc(C(F)(F)F)cc1)c1ccc(Nc2nc(NCCO)nc(NCCO)n2)cc1`, the growth in test [1] is 45.5%; in test [2], 5.46% (active); in test [3], 55.8%; in test [4] it was 56.7%; in [5], -21.2% (active); in test [6], 48.7%. Also, the growth in test [7] is 76.5%; in test [8] it was 79.1%; in [9] it was -44.2% (active); in test [10], 94.9%; in test [11], 79.5%; in test [12], 65.7%. Further, the growth is 44.2% in test [13]; 54.8% in [14]; 83.7% in [15]; 82.1% in [17]; 7.48% (active) in [18]; 34.5% in [19].
